Measured values reported in the supplement of paper PMC10338343.
± gives the standard deviation.

What was measured:
[1] = system: MILI (PIWIL2) piRISC loaded with piRNA #1 (26 nt); assay: pre-steady-state target cleavage rate (min^-1); guide: piRNA #1 5'p-UGAGGUAGUAGGUUGUAUAGUAUCCA; higher = faster piRNA-guided slicing of the target; details: auxiliary factor: 500 nM mouse GTSF1
How it was run: (§1)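 The pre-steady-state cleavage rate was obtained by Cleave-'n-Seq with a burst-and-steady-state fit. A transcribed, DNA-blocked target RNA library (0.1 nM) was mixed with 1 nM active affinity-purified piRISC carrying one synthetic guide, with or without 500 nM GTSF1 partner protein, in HEPES–potassium acetate buffer at 33 °C for 0–8 or 0–960 min. Uncleaved targets were sequenced and normalised to depth and to weakly complementary targets, with three trials pooled and k3 capped at 0.0001 min^-1.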

[2] = system: EfPiwi piRISC loaded with piRNA #1 (26 nt); assay: pre-steady-state target cleavage rate (min^-1); auxiliary factor: 500 nM Ephydatia muelleri Gtsf1; guide: piRNA #1 5'p-UGAGGUAGUAGGUUGUAUAGUAUCCA; MIWI and MILI are mouse PIWI proteins and EfPiwi is from a freshwater sponge; tags in brackets are library labels; higher = faster piRNA-guided slicing of the target
How it was run: as §1

Which “pre-steady-state target cleavage rate” value [1] does the source give for GGAGACCUAUGAUUACAACCUACUGCCUCA here?
Its value is 0.00572 ± 0.0028.

Which “pre-steady-state target cleavage rate” value [1] does the source give for “GGAGACCUAUGAUAUGUUCCUACUACCUCU [g2:g12:cont:t1U]” here?
Its value is < 0.0001.

How did the “pre-steady-state target cleavage rate” value [1] turn out when GGAGACCUAUGAUUACAACCUACUACCGUCA was run?
The value was 0.00492 ± 0.0022.

With GGAGACCUAUGAAUACAACCUCCUACCUCA as the sequence, how does the “pre-steady-state target cleavage rate” value [1] read?
The value was 0.00498 ± 0.0023.

With GGAGACCUAUGAUAACAAGCUACUACCUGA as the sequence, how does the “pre-steady-state target cleavage rate” value [1] read?
The value was 0.00722 ± 0.0035.

Which “pre-steady-state target cleavage rate” value [1] does the source give for GGAGACCUAUGUUUACAACGUACUACCUCA here?
The value was 0.00618 ± 0.0026.

How did the “pre-steady-state target cleavage rate” value [1] turn out when GGAGACCUAACUAUACUAGCUACUACCUCA was run?
The value was 0.12 ± 0.015.

How did the “pre-steady-state target cleavage rate” value [1] turn out when GGAGACCUAAGUAUACAACCAACUACCUCA was run?
The value was 0.00465 ± 0.0039.

GGAGAAGAUACUAUACAACCUACUACCUCA was tested. Which “pre-steady-state target cleavage rate” value [1] did it give?
Its value is 0.22 ± 0.016.

Which “pre-steady-state target cleavage rate” value [1] does the source give for GGAGACCAUACUAUACAACCAACUACCUCA here?
The value was 0.00362 ± 0.0025.

For GGAGACCUAUGAUAUCAACUUACUACCUCA, which “pre-steady-state target cleavage rate” value [1] is on record?
Its value is 0.00319 ± 0.0027.

For GGAGACCUUACUAUACAACCUACAACCUGA, which “pre-steady-state target cleavage rate” value [1] is on record?
Its value is 0.0284 ± 0.0093.

How did the “pre-steady-state target cleavage rate” value [1] turn out when GGAGACCUAUGUAUACAACCUACUACGUCA was run?
The value was 0.0197 ± 0.0037.

Which “pre-steady-state target cleavage rate” value [1] does the source give for GGAGACGAUACUAUACUACCUACUAGCUCA here?
The value was 0.124 ± 0.018.

For GGAGACCUAUGAUAUCUAACCUACUACCUCA, which “pre-steady-state target cleavage rate” value [1] is on record?
Its value is 0.00471 ± 0.0023.

With GGAGACCAUACUAAACAACCUAGUACCUCA as the sequence, how does the “pre-steady-state target cleavage rate” value [1] read?
The value was 0.0362 ± 0.0083.

How did the “pre-steady-state target cleavage rate” value [1] turn out when GGAGACCUAUGAUAUGUUCCUACUAACUCA was run?
Its value is < 0.0001.

For GGAGACCUAUGAAUACAUCCUACUACCACA, which “pre-steady-state target cleavage rate” value [1] is on record?
Its value is 0.0133 ± 0.0041.

How did the “pre-steady-state target cleavage rate” value [1] turn out when GGAGACCUAUGUAUAGAUCCUACUACCUCA was run?
The value was 0.0611 ± 0.0081.

How did the “pre-steady-state target cleavage rate” value [1] turn out when GGAGACCUAUGAUAUGUAACCUACUACCUCA was run?
Its value is 0.017 ± 0.0038.

For GGAGACCUAACUAUACAUCCUAGUACCUCA, which “pre-steady-state target cleavage rate” value [1] is on record?
Its value is 0.0577 ± 0.02.

How did the “pre-steady-state target cleavage rate” value [1] turn out when GGAGACCUAUCUAUACAACCUACUACGACA was run?
The value was 0.0627 ± 0.01.

For GGAGACCUAUGUAUACAACCUUCUACCACA, which “pre-steady-state target cleavage rate” value [1] is on record?
The value was 0.00445 ± 0.0026.

For GGAGAGGAUACUAUACAACCUACAUACCUCA, which “pre-steady-state target cleavage rate” value [1] is on record?
The value was 0.123 ± 0.012.

GGAGACCUAUGUAUACAUCCUACUACCACA was tested. Which “pre-steady-state target cleavage rate” value [1] did it give?
Its value is 0.163 ± 0.017.

Which “pre-steady-state target cleavage rate” value [1] does the source give for GGAGACCUAUGAUAUGUUCCUACUUCCUCA here?
Its value is < 0.0001.

GGAGACGAUACUAUACAACCUAUUACCUCA was tested. Which “pre-steady-state target cleavage rate” value [1] did it give?
Its value is 0.219 ± 0.021.

For GGAGACCUAUGAUAUGUUGCUACAACCUGA, which “pre-steady-state target cleavage rate” value [1] is on record?
Its value is < 0.0001.

How did the “pre-steady-state target cleavage rate” value [1] turn out when GGAGACCUUACUAUAAACCUACUACCUCA was run?
The value was 0.00481 ± 0.0027.

For GGAGACCAUACUAUACAACGUACUACGUCA, which “pre-steady-state target cleavage rate” value [1] is on record?
Its value is 0.0148 ± 0.0053.

GGAGACCUAUGAUAAGCAACCUACUACCUCA was tested. Which “pre-steady-state target cleavage rate” value [1] did it give?
The value was 0.00516 ± 0.0031.

Which “pre-steady-state target cleavage rate” value [1] does the source give for GGAGACCUAACUAUACAUCCUACUUCCUCA here?
Its value is 0.14 ± 0.044.

With GGAGACCUAAGUAUACAACCUACUUCCUCA as the sequence, how does the “pre-steady-state target cleavage rate” value [1] read?
Its value is 0.0285 ± 0.0069.

Which “pre-steady-state target cleavage rate” value [1] does the source give for GGAGACCUAUGAUAUGUUCCUCCUACCUCA here?
The value was < 0.0001.

GGAGACGAUACUAUACAACCUACUCCCUCA was tested. Which “pre-steady-state target cleavage rate” value [1] did it give?
Its value is 0.106 ± 0.017.

With GGAGACCUUACUAUACAACCUACUUACCUCA as the sequence, how does the “pre-steady-state target cleavage rate” value [1] read?
Its value is 0.158 ± 0.013.

How did the “pre-steady-state target cleavage rate” value [1] turn out when GGAGACCUAACUUUACUACCUACUACCUCA was run?
Its value is 0.0581 ± 0.013.

With GGAGACCUAUGUAUACUACCUAGUACCUCA as the sequence, how does the “pre-steady-state target cleavage rate” value [1] read?
The value was 0.00575 ± 0.0022.

GGAGACGAUACUAUACAACCAACUACGUCA was tested. Which “pre-steady-state target cleavage rate” value [1] did it give?
The value was 0.00504 ± 0.0028.

What about the “pre-steady-state target cleavage rate” value [2] of the same sequence?
The value was 0.00251 ± 0.0018.

With GGAGACGAUACUUUACAACCUACUACCUCA as the sequence, how does the “pre-steady-state target cleavage rate” value [1] read?
Its value is 0.189 ± 0.013.

And the “pre-steady-state target cleavage rate” value [2]?
The value was 0.00691 ± 0.0033.

For GGAGACCAUACUAUACAACCUACUACCCCA, which “pre-steady-state target cleavage rate” value [1] is on record?
Its value is 0.156 ± 0.024.

What about the “pre-steady-state target cleavage rate” value [2] of the same sequence?
Its value is 0.00577 ± 0.0028.

How did the “pre-steady-state target cleavage rate” value [1] turn out when GGAGACCAAACUAUACAUCCUACUACCUCA was run?
The value was 0.168 ± 0.034.

What about the “pre-steady-state target cleavage rate” value [2] of the same sequence?
Its value is 0.0348 ± 0.013.

GGAGAGGAUACUAUACAACCUACUACCUGA was tested. Which “pre-steady-state target cleavage rate” value [1] did it give?
The value was 0.0731 ± 0.011.

What about the “pre-steady-state target cleavage rate” value [2] of the same sequence?
The value was 0.00647 ± 0.0028.

How did the “pre-steady-state target cleavage rate” value [1] turn out when GGAGACCAUACUUAACAACCUACUACCUCA was run?
The value was 0.134 ± 0.018.

And the “pre-steady-state target cleavage rate” value [2]?
Its value is 0.00395 ± 0.0032.

With GGAGACCUAUCUAUACAUGCUACUACCUCA as the sequence, how does the “pre-steady-state target cleavage rate” value [1] read?
The value was 0.0973 ± 0.012.

With GGAGACCUAUGUAUUCAACCUACUACGUCA as the sequence, how does the “pre-steady-state target cleavage rate” value [1] read?
The value was 0.00786 ± 0.0022.

How did the “pre-steady-state target cleavage rate” value [1] turn out when GGAGACCUUACUAUACAACCUCCUACCUCA was run?
The value was 0.0597 ± 0.01.

What about the “pre-steady-state target cleavage rate” value [2] of the same sequence?
The value was 0.00545 ± 0.003.

How did the “pre-steady-state target cleavage rate” value [1] turn out when GGAGACCUAUCUAUACUACCUACUACCACA was run?
Its value is 0.117 ± 0.015.

Which “pre-steady-state target cleavage rate” value [1] does the source give for GGAGACCUAUGAUUACAUCCUACUAGCUCA here?
Its value is 0.00651 ± 0.0025.

What does the source list for GGAGACGAUACUAUACAACCUACUACUCUCA?
pre-steady-state target cleavage rate [1]: 0.244 ± 0.019; pre-steady-state target cleavage rate [2]: 0.00563 ± 0.0022

Which “pre-steady-state target cleavage rate” value [1] does the source give for GGAGUGGUUACUUUACAACCUACUACCUCA here?
The value was 0.162 ± 0.0089.

What about the “pre-steady-state target cleavage rate” value [2] of the same sequence?
The value was 0.00342 ± 0.0031.

Which results are given for GGAGACCUGACUAUACAACCUACUACCUCA?
pre-steady-state target cleavage rate [1]: 0.125 ± 0.028; pre-steady-state target cleavage rate [2]: 0.0243 ± 0.01

GGAGAGGAUACUAUACAACCAACUACCUGA was tested. Which “pre-steady-state target cleavage rate” value [1] did it give?
Its value is 0.00399 ± 0.0021.

What about the “pre-steady-state target cleavage rate” value [2] of the same sequence?
The value was 0.00332 ± 0.0017.

For GGAGACCUAUCUAUACUACCUACUACCUCA, which “pre-steady-state target cleavage rate” value [1] is on record?
Its value is 0.0815 ± 0.01.

What about the “pre-steady-state target cleavage rate” value [2] of the same sequence?
The value was 0.00437 ± 0.0031.

What does the source list for GGAGUGGGAUACUAUACAACCUACUACCUCA?
pre-steady-state target cleavage rate [1]: 0.204 ± 0.011; pre-steady-state target cleavage rate [2]: 0.143 ± 0.046

How did the “pre-steady-state target cleavage rate” value [1] turn out when GGAGACGAUACAUACAACCUACUACCUCA was run?
The value was 0.158 ± 0.019.

What about the “pre-steady-state target cleavage rate” value [2] of the same sequence?
The value was 0.00551 ± 0.0028.

With GGAGUGGAUACUAUACAAGCUACUAGCUCA as the sequence, how does the “pre-steady-state target cleavage rate” value [1] read?
Its value is 0.0419 ± 0.0091.

And the “pre-steady-state target cleavage rate” value [2]?
The value was 0.00331 ± 0.0021.

How did the “pre-steady-state target cleavage rate” value [1] turn out when GGAGACCUAACAAUACAACCAACUACCUCA was run?
Its value is 0.00518 ± 0.004.

GGAGUGCAUAGUAUACAACCUACUACCUCA was tested. Which “pre-steady-state target cleavage rate” value [1] did it give?
The value was 0.125 ± 0.011.

What about the “pre-steady-state target cleavage rate” value [2] of the same sequence?
Its value is 0.0131 ± 0.0064.

How did the “pre-steady-state target cleavage rate” value [1] turn out when GGAGACCUUACUAAUCAACCUACUACCUCA was run?
The value was 0.11 ± 0.016.

How did the “pre-steady-state target cleavage rate” value [1] turn out when GGAGAGGAUACUAAUCAACCUACUACCUCA was run?
Its value is 0.148 ± 0.011.

And the “pre-steady-state target cleavage rate” value [2]?
The value was 0.00473 ± 0.0039.

With GGAGACCUAUGAAUACAACGUACUUCCUCA as the sequence, how does the “pre-steady-state target cleavage rate” value [1] read?
The value was 0.00328 ± 0.0027.
